The full list was thinned out, with hits kept by preference.
NS1 function inh – qHTS Assay for Inhibitors of Influenza NS1 Protein Function. Potency, µM (highest dose often 46.1 µM). 0.4% of 270,000 active. AID 2326, 2010; note: actives are rising curves; nearly all actives have a fitted effect of over 50% in size
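In this qHTS, NS1 from influenza A is expressed in budding yeast, where it slows growth. Cells are switched from glucose to 2% galactose medium (pH 6.0, -URA), treated with compound, and growth recovery is read at OD600.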
Cycloheximide cs – Cycloheximide Counterscreen for Small Molecule Inhibitors of Shiga Toxin | cell reporter, cycloheximide protein synthesis inhibition counterscreen | max response, % | 12% of 300,000 active; in the data active = max response mostly above about 13%, no sharp cut-off; inactive = mostly below about 14%; note: read at 38.3 µM for the half of the compounds with a filed dose
LmPK inh – qHTS Assay for Inhibitors of Leishmania Mexicana Pyruvate Kinase (LmPK); AID 1721, 2009; Potency, µM (titrated, usually from 57.5 µM), actives largely listed as inhibitors; purified LmPK, Kinase-Glo ATP luminescence, 1 h; 0.37% of 290,000 active; active = well fitted curve in the direction sought with a large enough effect; inconclusive = small, poorly fitted or top-dose-only effect, or another doubt; inactive = no such curve, though single readings can be large; an effect the other way counts as inactive or inconclusive
Target sequence (Q27686 whole entry, looked up): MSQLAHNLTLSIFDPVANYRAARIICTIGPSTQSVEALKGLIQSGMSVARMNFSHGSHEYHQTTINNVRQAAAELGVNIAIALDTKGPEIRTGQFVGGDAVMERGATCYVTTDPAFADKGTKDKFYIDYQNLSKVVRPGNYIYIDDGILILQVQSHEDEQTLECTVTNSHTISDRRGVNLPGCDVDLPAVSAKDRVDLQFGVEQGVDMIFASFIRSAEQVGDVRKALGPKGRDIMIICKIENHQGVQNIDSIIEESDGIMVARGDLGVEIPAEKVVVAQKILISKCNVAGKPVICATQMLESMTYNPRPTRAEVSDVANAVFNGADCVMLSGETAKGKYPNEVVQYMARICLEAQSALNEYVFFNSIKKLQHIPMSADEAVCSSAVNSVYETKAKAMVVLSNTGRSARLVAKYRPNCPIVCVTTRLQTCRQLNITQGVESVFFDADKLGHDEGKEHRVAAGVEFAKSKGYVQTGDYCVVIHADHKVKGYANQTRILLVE
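In 50 mM imidazole pH 7.2 with 7 mM MgCl2, LmPK (0.1 nM) turned over PEP (0.5 mM) and ADP (0.1 mM) for 1 h at room temperature. Luciferase read-out of ATP.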
SARS PLpro yeast – qHTS of Yeast-based Assay for SARS-CoV PLP. S. cerevisiae expressing SARS-CoV PLpro, growth rescue. Potency, µM (highest dose often 32.9 µM), usual class: activators. 0.19% of 330,000 active. AID 485353, 2010; note: nearly all actives have a fitted effect of over 55% in size
Tb PYK inh – qHTS of Trypanosoma Brucei Inhibitors; 0.12% of 410,000 active; TbPYK enzyme, Kinase-Glo Plus ATP luminescence, 45 min; Potency, µM (series often up to 76.8 µM), most hits filed as inhibitors; pyruvate kinase (Trypanosoma brucei), Q57TT1; active = well fitted curve in the direction sought with a large enough effect; inconclusive = small, poorly fitted or top-dose-only effect, or another doubt; inactive = no such curve, though single readings can be large; an effect the other way counts as inactive or inconclusive; note: nearly all actives have a fitted effect of over 50% in size
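Luminescence from Kinase-Glo Plus, added after a 45-minute room-temperature reaction, served as the end-point read-out. The enzyme and substrate were preincubated with compound before ADP (130 uM final) initiated turnover. Concentration-effect curves came from normalized qHTS data.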
Shiga inhibitor – A qHTS for Small Molecule Inhibitors of Shiga Toxin. Vero cells, Shiga toxin protein synthesis inhibition reporter. inhibition, % at 38.7 µM. 9.2% of 290,000 active; in the data active = inhibition mostly above about 28%, no sharp cut-off; inactive = mostly below about 43%
Numbers stand for hits; - = inactive; ? = inconclusive; . = no result given; [ ] = another dose, or the depositor's remark. Unless noted, calls come from the whole dose curve.

SMILES | NS1 function inh | Cycloheximide cs | LmPK inh | SARS PLpro yeast | Tb PYK inh | Shiga inhibitor
O=[N+]([O-])c1ccccc1CNCCc1ccc(F)cc1 | - | 40.3 | - | - | - | 68.0
C#CCNc1ccc([N+](=O)[O-])cc1 | . | 16 | - | - | - | -
COc1ccc(-c2cc3ccccc3oc2=O)cc1 | . | . | . | . | - | .
CCCCCCOC(=O)c1ccc(OC(=O)c2cccnc2)cc1 | - | 32 | - | - | - | 58
CCCCc1n[nH]c(=S)n1Cc1ccc(Cl)cc1 | . | - | ? | - | 10µM | -
CSCC[C@H](N)C(=O)N[C@@H](C)C(=O)NCC(=O)N[C@@H](CCCN=C(N)N)C(=O)N[C@@H](CO)C(=O)NCC(=O)N[C@@H](CC(=O)O)C(=O)N[C@@H](CO)C(=O)N[C@@H](CC(=O)O)C(=O)N[C@@H](CCC(=O)O)C(=O)N[C@@H](CC(=O)O)C(=O)N[C@@H](CC(C)C)C(=O)N[C@@H](CC(C)C)C(=O)N[C@@H](CCCCN)C(=O)N[C@@H](C)C(=O)N[C@H](C(=O)O)C(C)C | . | - | . | . | . | -
O=C(COC(=O)c1cccnc1SCC(=O)NCc1ccccc1)NCc1ccccc1 | - | - | - | - | - | -
COc1ccc(/C=C2/SC(=S)N(Cc3ccccc3)C2=O)cc1O | - | - | - | - | - | 120
c1ccc(-c2nnnc3ccccc23)cc1 | - | - | - | - | - | -
O=C(O)/C=C/C(=O)NCCc1cccc(Cl)c1 | - | - | - | - | - | -
CCOc1ccc(NC(=O)Nc2cnccn2)cc1 | . | 16 | - | - | - | -
CC(C)c1onc(C(=O)N(C)C2CCCCC2)c1[N+](=O)[O-] | . | 26 | - | - | - | -
CC(C)CC(=O)NC(=S)Nc1ccc(N2CCN(C(=O)c3cccs3)CC2)cc1 | - | - | - | - | - | -
COCC(C)n1c(C)cc(C(=O)CSc2nnc(-c3ccco3)o2)c1C (configuration not stated) | . | . | . | - | - | .
O=C(N/N=C/c1cc(Br)cs1)c1c[nH]c2ccccc12 | - | 44 | - | - | - | 62
COc1ccccc1C(=O)Nc1nc(-c2ccc3c(c2)OCCO3)cs1 | . | 28 | -[11.5 µM] | - | - | 57
Cc1cc(/C=C(\C#N)C(=O)Nc2ccccc2)c(C)n1-c1ccc(F)cc1 | . | . | . | . | - | .
CCN1C[C@@H]2[C@@H]3C(=O)N(Cc4ccccc4)C(=O)[C@@H]3[C@](Cc3ccccc3)(C1=O)N2C(=O)c1ccc(Cl)cc1 | . | . | . | . | - | .
O=C(NCC(=O)N1CCN(c2ncccn2)CC1)c1cccs1 | - | 33 | - | - | - | -
COC(=O)c1ccc(Nc2nc(-c3ccccc3Cl)nc3ccccc23)cc1 | . | . | . | . | - | .
CCS(=O)(=O)N1CC(=O)N(c2cc(Cl)ccc2C)C(C)(C(=O)NC2CCCCCC2)C1 (configuration not stated) | . | . | . | . | -[15.4 µM] | .
Cc1ccc(C(=O)CSc2nccn2-c2ccccc2)cc1 | - | 49 | - | - | - | 143
CCn1cc(C2Nc3ccccc3C(=O)N2O)c(C)n1 (configuration not stated) | ? | 12.1 | - | - | - | 44.0
CC1CCN(c2oc(-c3ccc(F)cc3)nc2C#N)CC1 | - | 41 | - | - | - | 62
CCN(CC)S(=O)(=O)c1ccc(C(=O)NCc2ccc3[nH]c4c(c3c2)CCCC4)cc1 | ? | - | - | - | - | -
SMILES | NS1 function inh | Cycloheximide cs | LmPK inh | SARS PLpro yeast | Tb PYK inh | Shiga inhibitor
COc1ccc(-c2cnc3c(-c4ccc(F)cc4)cnn3c2N)cc1 | - | 51 | - | - | - | 121
Cc1cc(C)n2cc(CSc3ccc(Br)cc3)nc2n1 | . | 26 | - | - | - | 31
CSCCC(NC(=O)c1ccccc1Cl)C(=O)NCCOc1ccc(C)cc1 (configuration not stated) | . | . | . | . | - | .
COc1ccc(C(CC(=O)c2ccccc2)S(=O)(=O)c2ccc(C)cc2)cc1 (configuration not stated) | - | 34 | ? | - | - | 33
O=C(CNC(=O)c1ccccc1)OCc1nc2ccccc2s1 | - | 41.9 | - | - | - | 49.4
Cc1ccnc(SCc2ccc(C(=O)O)cc2)n1 | - | - | - | - | - | -
N/C(=N\OC(=O)COc1ccc(Cl)cc1)c1cccnc1 | - | 15.2 | - | - | - | 62.2
CC(=O)Nc1ccc(NC(=O)Nc2ccc(C)c(C)c2)cc1 | - | - | - | - | - | -
COC(=O)C1C(=O)c2c([nH]c(C(=O)OC3CCCCC3)c2C)CC1C (configuration not stated) | ? | 31 | - | - | - | 42
CC(C)Oc1ccc(C(=O)NC(=S)Nc2ccc(Cl)c(C(=O)O)c2)cc1 | - | - | - | - | - | -
Fc1ccccc1N1CCN(c2nc3ccccc3n3nnnc23)CC1 | - | 14.3 | - | - | - | -
CCN(CC)c1ccc2ccc(=O)oc2c1 | - | - | - | - | - | -

Bioassay records: PubChem BioAssay, National Center for Advancing Translational Sciences (NCATS)
